# In PubChem BioAssay:
# “And” between values parts separate entries of the source, which are not always exact repeats. Equal entries are not always repeated. For some of these results: Measured potencies and affinities stand elsewhere. More than one record can exist for a structure, and the calls need not agree. The source made the active and inactive calls.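 The calls were made as follows, unless noted: active = normalized viability below 100% at a tested concentration; inactive = the rest.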
# How the values were obtained:
# [1] = blockers of polyQ-driven CASP3 activation – cell-based (AID 1583); conditions: polyglutamine-induced caspase-3 activation, cell assay; stronger effect = higher value;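 tested at 10 µM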
# [2] = yeast 75Q aggregation reduction – 75Q-TubU reporter (AID 1593); conditions: Yeast 75Q polyglutamine aggregation reporter
# [3] = restoration of touch response, mutant HTT neurons – whole organism, C. elegans mechanosensory neurons, N-terminal huntingtin (AID 1599); conditions: C. elegans polyQ-huntingtin mechanosensory neurons, stronger effect = higher value
# [4] = blockers of cytochrome c efflux from mitochondria – biochemical, purified mitochondria (AID 1603); conditions: stronger effect = lower value;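 also: mouse liver mitochondria challenged with calcium chloride; signal normalized to the plate average as 100%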
# [5] = polyglutamine aggregate formation blockers (AID 1604); conditions: polyglutamine-induced protein aggregation inhibition assay; stronger effect = higher value; tested at 2.5 µM
# [6] = Wnt pathway potentiators raising nuclear beta-catenin – imaging, WNT3A-conditioned medium, mouse C2C12, NPC library, primary screen (AID 1117326; in the data active = nuclear beta-catenin stimulation mostly above about 4.2%, no sharp cut-off; inactive = mostly below about 10%); conditions: stronger effect = higher value
# [7] = stimulators of insulin release from INS-1E, primary screen, cell-based, 5 mM glucose, NPC library (AID 1117329;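 active = compound raises insulin release from rat beta cells at 5 mM glucose, no numeric limit stated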); conditions: rat INS-1E insulin secretion, at 10 µM, stronger effect = higher value
# [8] = growth inhibition of GSK3B-pretreated HCT116 cells – cell-based, CellTiter-Glo, 0.2 to 20 µM (AID 1117336;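 active = compounds lowering colon cancer cell viability after pretreatment blocking the GSK3B kinase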); conditions: HCT116 viability after GSK3B inhibitor, at 20 µM, stronger effect = higher value
# [9] = inhibition of endothelial tube formation, primary screen, imaging, VEGF stimulated, CD31 staining, tube area, NPC library (AID 1117340;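 active = compound that reduces growth-factor-driven endothelial tube area in a mixed cell culture, no cutoff stated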); conditions: VEGF-stimulated ADSC/ECFC co-culture, at 10 µM, stronger effect = higher value
# [10] = GLP1 release stimulators, primary, NCI-H716, NPC library (AID 1117341;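 active = compound raises GLP1 secretion from the human gut endocrine cells, with no numeric limit stated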); conditions: NCI-H716 cells, at 10 µM, stronger effect = higher value
# [11] = HCT116 colon cancer cell growth inhibition, primary screen, CellTiter-Glo luminescence, NPC library (AID 1117342;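 active = compounds that lower survival of HCT116 colon cancer cells in the luminescence readout, no numeric limit stated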); conditions: at 20 µM (top of the series)
# [12] = reduced SW480 viability measured with CellTiter-Glo, NPC library, primary (AID 1117343;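 active = compounds that lower viability of the colon cancer cells in the luminescence readout, with no numeric limit stated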); conditions: CellTiter-Glo luminescence; at 20 µM (top of the series)
# [13] = NPC library primary testing for decreased DLD-1 cell viability via CellTiter-Glo (AID 1117346;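 active = compounds that lower survival of DLD-1 colon cancer cells in the luminescence readout, no cutoff given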); conditions: DLD-1 viability, CellTiter-Glo luminescence; at 20 µM (top of the series)
# [14] = molecular target: 6-phosphogluconate dehydrogenase, decarboxylating (Homo sapiens) (UniProt P52209); experiment: inhibition of human phosphogluconate dehydrogenase – biochemical, recombinant enzyme, NADPH absorbance, primary screen (AID 1159550;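 active = at least 20% inhibition of 6-phosphogluconate dehydrogenase activity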); conditions: recombinant 6PGD, NADPH absorbance 341 nm; at 10 µM; stronger effect = higher value
# [15] = EMT-state selective cytotoxicity in co-culture – imaging, PC-3E GFP, TEM4-18 mCherry, primary screen (AID 1345086;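 active = compounds killing one labelled cell type while sparing the other, by normalised counts and ratio limits, not self-fluorescent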;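 as to all read-outs here: cells exposed to compound for 72 h before imaging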;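 as to red/green cell ratio (normalised): normalised mesenchymal count divided by normalised epithelial count so high means epithelial killing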); conditions: PC-3E GFP / TEM4-18 mCherry co-culture, imaging cell counts, at 1 µM; for red/green cell ratio (normalised): actives lie on both sides, counts scaled to control wells, 1 = unselective
# [16] = MELAS cybrid and Rieske KO viability enhancers – cell-based, MELAS cybrids, Rieske KO mouse fibroblasts, CellTiter-Glo, primary screen (AID 1508586;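 active = mean z-score across replicates of 1.96 or higher in either the MELAS or the Rieske mutant cell line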;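 also: z relative to plate mean and SD of compound and empty wells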); conditions: low glucose
# [17] = drug combination growth inhibition, ovarian cancer – cell-based, oncology-focused library, rucaparib conditional, profiling panel (AID 1508598); conditions: patient-derived ovarian cancer cells, CellTiter-Glo viability, 144 h, stronger effect = lower value
# [18] = molecular target: NAD(+) hydrolase SARM1 (Homo sapiens) (UniProt Q6SZW1); experiment: blocking NAD cleavage by SARM1 SAM-TIR – cell lysate, NAD-Glo luminescence (AID 1508614;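 active = compound whose remaining NAD level is above about 45 nM, limit read from the data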;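 also: higher remaining NAD means stronger inhibition of SARM1 NADase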); conditions: SAM-TIR HEK293T lysate NADase, at 1 µM, stronger effect = higher value
# [19] = molecular target: Mitogen-activated protein kinase 7 (Homo sapiens) (UniProt Q13164); experiment: Gal4-ERK5 driven luciferase induction – cell-based, HTS, primary screen (AID 1508626;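 active = luciferase signal above three times the same-plate solvent-only control wells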;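 also: luciferase driven by Gal4-ERK5 fusion binding five Gal4 sites before minimal TATA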); conditions: HeLa Gal4-ERK5 transactivation, 18 h, at 5 µM, stronger effect = higher value
# [20] = measured here: epithelial PC-3E GFP cell survival
# [21] = measured here: mesenchymal TEM4-18 mCherry cell survival
# [22] = MELAS cybrid survival, CellTiter-Glo 48 h, stronger effect = higher value
# [23] = Rieske KO mouse fibroblast survival, CellTiter-Glo 72 h
# Chain of 6-phosphogluconate dehydrogenase, decarboxylating (Homo sapiens) (P52209 whole entry, looked up): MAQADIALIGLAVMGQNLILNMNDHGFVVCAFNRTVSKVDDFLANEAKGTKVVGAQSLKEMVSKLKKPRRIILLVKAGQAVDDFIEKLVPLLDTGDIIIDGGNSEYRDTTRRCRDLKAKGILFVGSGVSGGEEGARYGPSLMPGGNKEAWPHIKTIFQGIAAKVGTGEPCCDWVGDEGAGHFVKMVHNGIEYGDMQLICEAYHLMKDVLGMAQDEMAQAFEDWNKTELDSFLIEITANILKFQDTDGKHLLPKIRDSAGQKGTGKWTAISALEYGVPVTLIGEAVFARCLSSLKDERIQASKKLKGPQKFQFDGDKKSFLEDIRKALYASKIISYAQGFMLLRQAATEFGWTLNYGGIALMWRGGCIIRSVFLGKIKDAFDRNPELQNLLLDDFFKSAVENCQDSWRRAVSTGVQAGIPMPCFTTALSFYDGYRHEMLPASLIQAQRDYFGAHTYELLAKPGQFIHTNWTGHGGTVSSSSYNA
# Chain of NAD(+) hydrolase SARM1 (Homo sapiens) (Q6SZW1 whole entry, looked up, the tested form may be a part): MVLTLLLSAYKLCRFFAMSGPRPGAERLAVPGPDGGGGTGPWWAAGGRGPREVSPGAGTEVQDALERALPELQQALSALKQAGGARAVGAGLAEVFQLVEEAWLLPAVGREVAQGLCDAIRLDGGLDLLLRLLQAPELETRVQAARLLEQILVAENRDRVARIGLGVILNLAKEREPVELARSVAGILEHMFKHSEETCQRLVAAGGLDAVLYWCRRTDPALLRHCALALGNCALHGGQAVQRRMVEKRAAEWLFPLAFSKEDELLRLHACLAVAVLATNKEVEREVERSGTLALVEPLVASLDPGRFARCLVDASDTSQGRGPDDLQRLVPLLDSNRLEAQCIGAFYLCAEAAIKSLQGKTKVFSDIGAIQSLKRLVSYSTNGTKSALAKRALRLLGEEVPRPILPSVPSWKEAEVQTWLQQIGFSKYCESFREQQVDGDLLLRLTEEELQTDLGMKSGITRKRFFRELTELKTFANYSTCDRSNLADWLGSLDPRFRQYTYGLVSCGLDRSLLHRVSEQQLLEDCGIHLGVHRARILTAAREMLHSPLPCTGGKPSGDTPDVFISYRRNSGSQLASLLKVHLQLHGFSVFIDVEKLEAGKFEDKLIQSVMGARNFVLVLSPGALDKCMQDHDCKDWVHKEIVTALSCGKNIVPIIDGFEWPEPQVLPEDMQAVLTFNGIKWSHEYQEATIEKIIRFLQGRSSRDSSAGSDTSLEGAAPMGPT
# Chain of Mitogen-activated protein kinase 7 (Homo sapiens) (Q13164 whole entry, looked up, the tested form may be a part): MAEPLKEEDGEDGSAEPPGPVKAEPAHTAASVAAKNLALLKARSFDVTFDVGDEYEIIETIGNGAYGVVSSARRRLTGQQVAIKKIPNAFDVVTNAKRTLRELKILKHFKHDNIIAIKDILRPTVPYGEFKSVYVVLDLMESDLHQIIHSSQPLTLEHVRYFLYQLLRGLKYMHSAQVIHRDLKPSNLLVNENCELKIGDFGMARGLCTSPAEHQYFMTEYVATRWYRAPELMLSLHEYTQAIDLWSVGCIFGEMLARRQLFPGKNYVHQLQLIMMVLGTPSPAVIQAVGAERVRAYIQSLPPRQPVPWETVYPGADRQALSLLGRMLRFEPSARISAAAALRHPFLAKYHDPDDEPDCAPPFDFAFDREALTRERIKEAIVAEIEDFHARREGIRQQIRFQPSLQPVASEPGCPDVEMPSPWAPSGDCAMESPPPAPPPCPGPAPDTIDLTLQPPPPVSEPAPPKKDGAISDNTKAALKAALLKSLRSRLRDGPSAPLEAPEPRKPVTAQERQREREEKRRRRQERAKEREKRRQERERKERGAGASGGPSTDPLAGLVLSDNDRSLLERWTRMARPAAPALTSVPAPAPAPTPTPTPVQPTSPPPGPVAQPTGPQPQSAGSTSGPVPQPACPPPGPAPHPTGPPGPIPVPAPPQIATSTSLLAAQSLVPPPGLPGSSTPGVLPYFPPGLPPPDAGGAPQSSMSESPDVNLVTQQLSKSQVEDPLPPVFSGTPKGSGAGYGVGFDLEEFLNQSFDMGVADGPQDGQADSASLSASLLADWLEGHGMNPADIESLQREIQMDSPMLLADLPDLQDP
smiles,measurement,setting,value
O=C1CCC(N2C(=O)c3ccccc3C2=O)C(=O)N1 (stereo unspecified),inhibition,[1],8.81%
same,score,[2],1.27
same,rescue above control,[3],21.9
same,cytochrome c release ratio,[4],1.09
same,inhibition of aggregation,[5],81%
same,nuclear beta-catenin stimulation,[6]; at 10 µM,2.4% (inactive)
same,nuclear beta-catenin stimulation,"[6]; stimulation, at 2 µM",2.1%
same,insulin secretion stimulation,[7],0.6% (inactive)
same,viability decrease,[8],-12.6% (inactive)
same,tube area decrease,[9],5.6% (inactive)
same,GLP1 secretion stimulation,[10],-3.8% (inactive)
same,inhibition of viability,[11],6.9% (inactive)
same,viability decrease (inhibition),[12],11.1% (inactive)
same,viability decrease (inhibition),[13],53.7% (active)
same,inhibition,[14],-1.45% (inactive)
same,red/green cell ratio (normalised),[15],1.17 (inactive)
same,normalised cell number,[15]; [20],1.23
same,normalised cell number,[15]; [21],1.44
same,z-score,[16]; [22],-0.413 (inactive) and 0.577 (inactive) and -0.221 (inactive)
same,z-score,[16]; [23],-0.261 and 0.0412 and -1.15
same,viability,"[17]; at 0.000305 µM, OCI-C5x cells, with rucaparib 10 µM, 100% = cells with rucaparib alone",117% (inactive)
same,viability,"[17]; at 0.000305 µM, OCI-C5x cells, without rucaparib",95% (active)
same,viability,"[17]; at 0.000305 µM, OCI-P5x cells, with rucaparib 20 µM, 100% = cells with rucaparib alone",99.4% (active)
same,viability,"[17]; at 0.000305 µM, OCI-P5x cells, without rucaparib",103% (inactive)
same,viability,"[17]; at 0.00122 µM, OCI-C5x cells, with rucaparib 10 µM, 100% = cells with rucaparib alone",108% (inactive)
same,viability,"[17]; at 0.00122 µM, OCI-C5x cells, without rucaparib",102% (inactive)
same,viability,"[17]; at 0.00122 µM, OCI-P5x cells, with rucaparib 20 µM, 100% = cells with rucaparib alone",100% (inactive)
same,viability,"[17]; at 0.00122 µM, OCI-P5x cells, without rucaparib",109% (inactive)
same,viability,"[17]; at 0.00488 µM, OCI-C5x cells, with rucaparib 10 µM, 100% = cells with rucaparib alone",110% (inactive)
same,viability,"[17]; at 0.00488 µM, OCI-C5x cells, without rucaparib",99.5% (active)
same,viability,"[17]; at 0.00488 µM, OCI-P5x cells, with rucaparib 20 µM, 100% = cells with rucaparib alone",112% (inactive)
same,viability,"[17]; at 0.00488 µM, OCI-P5x cells, without rucaparib",106% (inactive)
same,viability,"[17]; at 0.0195 µM, OCI-C5x cells, with rucaparib 10 µM, 100% = cells with rucaparib alone",111% (inactive)
same,viability,"[17]; at 0.0195 µM, OCI-C5x cells, without rucaparib",109% (inactive)
same,viability,"[17]; at 0.0195 µM, OCI-P5x cells, with rucaparib 20 µM, 100% = cells with rucaparib alone",112% (inactive)
same,viability,"[17]; at 0.0195 µM, OCI-P5x cells, without rucaparib",111% (inactive)
same,viability,"[17]; at 0.0781 µM, OCI-C5x cells, with rucaparib 10 µM, 100% = cells with rucaparib alone",113% (inactive)
same,viability,"[17]; at 0.0781 µM, OCI-C5x cells, without rucaparib",104% (inactive)
same,viability,"[17]; at 0.0781 µM, OCI-P5x cells, with rucaparib 20 µM, 100% = cells with rucaparib alone",107% (inactive)
same,viability,"[17]; at 0.0781 µM, OCI-P5x cells, without rucaparib",115% (inactive)
same,viability,"[17]; at 0.313 µM, OCI-C5x cells, with rucaparib 10 µM, 100% = cells with rucaparib alone",114% (inactive)
same,viability,"[17]; at 0.313 µM, OCI-C5x cells, without rucaparib",109% (inactive)
same,viability,"[17]; at 0.313 µM, OCI-P5x cells, with rucaparib 20 µM, 100% = cells with rucaparib alone",112% (inactive)
same,viability,"[17]; at 0.313 µM, OCI-P5x cells, without rucaparib",119% (inactive)
same,viability,"[17]; at 1.25 µM, OCI-C5x cells, with rucaparib 10 µM, 100% = cells with rucaparib alone",114% (inactive)
same,viability,"[17]; at 1.25 µM, OCI-C5x cells, without rucaparib",103% (inactive)
same,viability,"[17]; at 1.25 µM, OCI-P5x cells, with rucaparib 20 µM, 100% = cells with rucaparib alone",116% (inactive)
same,viability,"[17]; at 1.25 µM, OCI-P5x cells, without rucaparib",117% (inactive)
same,viability,"[17]; at 5 µM, OCI-C5x cells, with rucaparib 10 µM, 100% = cells with rucaparib alone",116% (inactive)
same,viability,"[17]; at 5 µM, OCI-C5x cells, without rucaparib",108% (inactive)
same,viability,"[17]; at 5 µM, OCI-P5x cells, with rucaparib 20 µM, 100% = cells with rucaparib alone",114% (inactive)
same,viability,"[17]; at 5 µM, OCI-P5x cells, without rucaparib",115% (inactive)
same,remaining NAD,[18],10 nM (inactive)
same,luciferase signal,[19],36 AU (inactive)
CCCCN1CCCC[C@H]1C(=O)Nc1c(C)cccc1C,nuclear beta-catenin stimulation,[6]; at 10 µM,0.3% (inactive)
same,nuclear beta-catenin stimulation,"[6]; stimulation, at 2 µM",0.4%
same,insulin secretion stimulation,[7],25.7% (active)
same,viability decrease,[8],26.6% (inactive)
same,tube area decrease,[9],-20.3% (inactive)
same,GLP1 secretion stimulation,[10],2.9% (inactive)
same,inhibition of viability,[11],23.7% (inactive)
same,viability decrease (inhibition),[12],21.1% (inactive)
same,viability decrease (inhibition),[13],23.1% (inactive)
Cc1noc(NS(=O)(=O)c2ccc(N)cc2)c1C,inhibition,[1],16.5%
same,score,[2],1.57
same,rescue above control,[3],-13
same,cytochrome c release ratio,[4],0.89
same,inhibition of aggregation,[5],1.83%
same,nuclear beta-catenin stimulation,[6]; at 10 µM,0.8% (inactive)
same,nuclear beta-catenin stimulation,"[6]; stimulation, at 2 µM",0.7%
same,insulin secretion stimulation,[7],-1.5% (inactive)
same,viability decrease,[8],-14.5% (inactive)
same,tube area decrease,[9],8.7% (inactive)
same,GLP1 secretion stimulation,[10],0.1% (inactive)
same,inhibition of viability,[11],0.13% (inactive)
same,viability decrease (inhibition),[12],-27% (inactive)
same,viability decrease (inhibition),[13],-5.7% (inactive)
same,inhibition,[14],-15.2% (inactive)
same,red/green cell ratio (normalised),[15],1.68 (inactive)
same,normalised cell number,[15]; [20],0.73
same,normalised cell number,[15]; [21],1.22
same,z-score,[16]; [22],-0.0643 (inactive) and 0.19 (inactive)
same,z-score,[16]; [23],-0.11 and -0.107
same,remaining NAD,[18],10 nM (inactive)
same,luciferase signal,[19],100 AU (inactive)
N=C(N)c1ccc(OCCCCCOc2ccc(C(=N)N)cc2)cc1,inhibition,[1],-13.3%
same,score,[2],0.69
same,rescue above control,[3],0
same,cytochrome c release ratio,[4],2.1
same,inhibition of aggregation,[5],62.8%
same,nuclear beta-catenin stimulation,[6]; at 10 µM,-0.7% (inactive)
same,nuclear beta-catenin stimulation,"[6]; stimulation, at 2 µM",1.1%
same,insulin secretion stimulation,[7],2.3% (inactive)
same,viability decrease,[8],0.4% (inactive)
same,tube area decrease,[9],43.4% (active)
same,GLP1 secretion stimulation,[10],-3.5% (inactive)
same,inhibition of viability,[11],12.5% (inactive)
same,viability decrease (inhibition),[12],60.9% (active)
same,viability decrease (inhibition),[13],55.1% (active)
same,inhibition,[14],12.1% (inactive)
same,red/green cell ratio (normalised),[15],0.75 (inactive)
same,normalised cell number,[15]; [20],1.05
same,normalised cell number,[15]; [21],0.79
same,z-score,[16]; [22],6.07 (active) and -3.61 (inactive) and 2.69 (active)
same,z-score,[16]; [23],6.42 and -2.57 and -1.21
same,remaining NAD,[18],10 nM (inactive)
